# Measured values reported in PubChem BioAssay (NCATS).
# Results filed as inconclusive are left out. Values without a mark were called inactive. Activity calls are given as the source filed them. The call rests on the fitted dose curve; tested in HEK293 reporter line. Peptide text beside a SMILES is read from it.
# Experiment: qHTS for Inhibitors of the Functional Ribonucleoprotein Complex (vRNP) of Lymphocytic Choriomeningitis Arenaviruses (LCMV): Viability assay - alamar blue signal for LCMV Primary Screen (AID 1347085); further: nearly all actives have a fitted effect of over 80% in size
# Conditions: alamar blue viability counter-screen, LCMV vRNP screen cells; series mostly up to 57.5 µM; activity change, negative = lower viability: at the top concentration
# On the % scale 0 is the no-effect control and ±100 the full control effect.
SMILES,"activity change, negative = lower viability",Potency
CC(C)(C)C(=O)OCOC(=O)[C@@H]1N2C(=O)[C@@H](NC(=O)[C@H](N)c3ccccc3)[C@H]2SC1(C)C,4.49%,–
C/C=C/c1ccc(OC)cc1,-0.863%,–
C=CC[N+]1([C@H]2C[C@H]3[C@@H]4CC[C@H]5C[C@H](OC(C)=O)[C@@H](N6CCCCC6)C[C@]5(C)[C@H]4CC[C@]3(C)[C@H]2OC(=O)CC)CCCCC1,-6.4%,–
CN(C)CCOC1=Cc2ccccc2Sc2ccc(Cl)cc21,19.2%,–
O=C(O)c1cn(C2CC2)c2cc(Cl)c(F)cc2c1=O,15.7%,–
CCN(CC)CCCN(c1ccccc1)C1Cc2ccccc2C1,–,inactive
O=C(CCN1CCN(CCO)CC1)N1c2ccccc2Sc2ccc(C(F)(F)F)cc21,-6.52%,–
NCCc1cnc[nH]1,–,inactive
c1cc(CN2CCCCC2)cc(OCCCNc2nc3ccccc3s2)c1,–,inactive
OC(CCCN1CCCCC1)(c1ccccc1)c1ccccc1,-23.7%,–
CCOC(=O)CN1CCCC1=O,-3.42%,–
CC1(C)[C@@H](OC(=O)CCC(=O)O)CC[C@]2(C)[C@H]3C(=O)C=C4[C@@H]5C[C@@](C)(C(=O)O)CC[C@]5(C)CC[C@@]4(C)[C@]3(C)CC[C@@H]12,22.7%,–
CC(C)=CCOc1ccc(/C=C/C(=O)c2ccc(OCC=C(C)C)cc2OCC(=O)O)cc1,6.93%,–
CC(=O)N[C@@H](CO)C(=O)N[C@@H](CC(=O)O)C(=O)N[C@@H](CCCCN)C(=O)N1CCC[C@H]1C(=O)O (Ac-SDKP-OH),6.05%,–
CC(=O)Oc1ccc(C(=C2CCCCC2)c2ccc(OC(C)=O)cc2)cc1,12.2%,–
O=C(O)COC(=O)Cc1ccccc1Nc1c(Cl)cccc1Cl,-0.0168%,–
C[C@]12CC[C@@H]3c4ccc(O)cc4CC[C@H]3[C@@H]1CCC2=O,–,inactive
O=c1[nH]c2cc(C(F)(F)F)c(N3CCOCC3)cc2n(CP(=O)(O)O)c1=O,1.8%,–
C1CCN2C[C@@H]3C[C@@H](CN4CCCC[C@@H]34)[C@H]2C1,3.35%,–
CN(C)[C@@H](CCOc1cccc2ccccc12)c1ccccc1,–,inactive

SMILES,"activity change, negative = lower viability",Potency
CCC(C(=O)OCCN1CCOC(c2ccccc2)C1C)c1ccccc1 (stereo not given),-1.82%,–
CC(=O)N[C@H]1[C@H]([C@H](O)[C@H](O)CO)OC(C(=O)O)=C[C@@H]1N=C(N)N,12.8%,–
NCC1CCC(C(=O)Oc2ccc(CCC(=O)O)cc2)CC1 (stereo not given),1.74%,–
Cc1ncc(COP(=O)(O)O)c(C=O)c1O,7.26%,–
CNC(=O)c1cnn(-c2nc(N)c3ncn([C@@H]4O[C@H](CO)[C@@H](O)[C@H]4O)c3n2)c1,0.459%,–
O=c1[nH]c(=O)c2ccccc2o1,10.8%,–
Cc1ccc(=O)n(-c2ccccc2)c1,–,inactive
CN1CCCN=C1COC(=O)C(O)(c1ccccc1)C1CCCCC1 (stereo not given),2.35%,–
C1CCC(C(CC2CCCCN2)C2CCCCC2)CC1 (stereo not given),-5.42%,–
O=C(O)C1CCC1,-0.0892%,–
CCn1ccnc1CC1COc2ccccc2O1 (stereo not given),–,inactive
C#C[C@]1(O)CC[C@H]2[C@@H]3CCc4cc(OC)ccc4[C@H]3CC[C@@]21C,6.52%,–
CCCCN(CCCC)CC(O)c1cc(Cl)cc2c1-c1ccc(Cl)cc1/C2=C/c1ccc(Cl)cc1 (stereo not given),10.8%,–
COc1ccccc1OC(=O)Oc1ccccc1OC,1.02%,–
COCCc1ccc(OCC2CO2)cc1 (stereo not given),0.245%,–
CCCOc1ccc(C(=O)OCCN(CC)CC)cc1N,–,inactive
O=C(O)C(=O)Nc1cccc(-c2nn[nH]n2)c1,11.3%,–
NCCNC(=O)c1ccc(Cl)cn1,6.68%,–
CCCCC1C(=O)N(c2ccccc2)N(c2ccc(O)cc2)C1=O (stereo not given),-0.262%,–
Cc1c(C)n(Cc2ccccc2)c2ccc(C(=O)OCCN(C)C)cc12,19.3%,–
